Laboratory results as given in PubChem BioAssay AID489037 (National Center for Advancing Translational Sciences (NCATS), 2010).
Values joined by “and” are separate entries in the source; they are usually repeats but may differ in a detail not shown here. Identical values can stand only once. Results filed as inconclusive are left out. Some structures have more than one record in an assay (separate samples or runs), and their calls can disagree. Active and inactive are the calls of the source. Calls come from the whole dose curve; as a rule, active = well fitted inhibition curve with a large enough effect; inconclusive = small, poorly fitted or top-dose-only effect, or effect the other way; inactive = no such curve, though single readings can be large or run the other way.

Molecular target: Nuclear receptor ROR-gamma (Mus musculus) (UniProt P51450)
Sequence (P51450 whole entry, looked up): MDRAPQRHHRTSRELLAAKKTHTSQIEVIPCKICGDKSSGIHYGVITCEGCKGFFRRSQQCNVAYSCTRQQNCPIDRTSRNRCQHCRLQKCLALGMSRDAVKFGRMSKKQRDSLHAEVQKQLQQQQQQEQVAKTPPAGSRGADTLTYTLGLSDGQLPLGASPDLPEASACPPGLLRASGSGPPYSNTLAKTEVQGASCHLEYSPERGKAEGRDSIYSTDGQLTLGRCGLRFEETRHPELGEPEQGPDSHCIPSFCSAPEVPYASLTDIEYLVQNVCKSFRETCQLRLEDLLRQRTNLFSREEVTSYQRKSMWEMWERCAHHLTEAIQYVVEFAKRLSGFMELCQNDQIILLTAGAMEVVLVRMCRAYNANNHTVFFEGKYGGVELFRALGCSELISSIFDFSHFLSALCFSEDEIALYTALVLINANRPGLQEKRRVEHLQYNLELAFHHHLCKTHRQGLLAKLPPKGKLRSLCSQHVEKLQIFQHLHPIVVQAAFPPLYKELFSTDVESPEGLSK
Assay: Secondary confirmation assay for inhibitors of ROR gamma transcriptional activity
Conditions: Drosophila S2 Gal4-RORgamma UAS-luciferase reporter, 20 h; series mostly up to 92.2 µM; activity change, negative = inhibition: at the top concentration
Text: NIH Molecular Libraries Probe Production Network [MLPCN] NIH Chemical Genomics Center [NCGC] MLPCN Grant: R03 DA026211-01 Assay Provider: Dan Littman, New York University Keywords: NIH Roadmap, MLPCN, MLI, MLSMR, qHTS, NCGC, qHTS, nuclear hormone receptor, retinoic acid-related orphan receptor, ROR gamma Assay Overview: The retinoic acid-related orphan receptor (ROR) gamma is a transcription factor that has a central role in the differentiation of Th17 cells, a subset of T helper cells that secrete the inflammatory cytokines IL-17, IL-17F, and IL-22. Th17 cells have been implicated in graft versus host disease, autoimmune disease and asthma. ROR gamma is induced in naive T helper cells in the presence of TGF-beta combined with IL-6, IL-21, or IL-23, and thereafter directs the expression of the Th17 lineage cytokines. To study the mechanism of action of ROR gamma, an insect cell-based assay was screened. This Drosophila Schneider cell line was stably transfected with two vectors: a gene expressing a fusion of the Gal4 DNA binding domain and ROR gamma transactivation domain under the control of the metallothionine promoter and a Photinus luciferase reporter regulated by the Gal4 binding site enhancer, UAS. […] Small molecule inhibitors of ROR gamma activity are detected by a decrease in luciferase reporter activity.
Assay Protocol Summary: For screening, 600 cells in 4 uL/well were dispensed into white solid 1536-well plates (Grenier) using a solenoid-based dispenser. Following transfer of 23 nL compound or DMSO vehicle by a pin tool, the plates were incubated 1 hr at ambient temperature, and 1 uL/well copper sulfate (700 uM final concentration) was added. The plates were centrifuged 15 s at 1000 RPM and incubated 20 hr at ambient temperature. After addition of 1.5 uL Photinus luciferase detection reagent, the plates were incubated 10 min at ambient temperature and then read by an ViewLux (Perkin Elmer) to detect luminescence. Keywords: NIH Roadmap, MLPCN, MLI, MLSMR, qHTS, NCGC, qHTS, nuclear hormone receptor, retinoic acid-related orphan receptor, ROR gamma

| SMILES | Potency | activity change, negative = inhibition |
| --- | --- | --- |
| Cc1cc(C)c2sc(NC(=O)c3ccc(N4C(=O)CCC4=O)cc3)nc2c1 | 0.229 µM (active) |  |
| COc1cc(O)c(C(CC(=O)N2CCC[C@@H](C)C2)c2ccc3c(c2)OCO3)c(OC)c1 (stereo not given in full) | 5.12 µM (active) and 22.9 µM (active) and inactive |  |
| COc1cc(O)c(C(CC(=O)N2CCC[C@H](C)C2)c2ccc3c(c2)OCO3)c(OC)c1 (stereo not given in full) | 9.11 µM (active) and 3.23 µM (active) and inactive |  |
| Cc1ccc(O)c(C(CC(=O)NC2CCCCC2)c2ccccc2)c1 (stereo not given) |  | 18.9% (inactive) |
| CCC1(CC)CCN(C(=O)CC(c2ccc3c(c2)OCO3)c2c(O)cc(OC)cc2OC)C1 (stereo not given) | 22.9 µM (active) |  |
| O=C(/C=C/c1ccc(S(=O)(=O)N2CCOCC2)cc1)NC(=S)Nc1ccc(N2CCOCC2)cc1 | 2.04 µM (active) |  |
| COc1ccc(OC)c(NC(=S)N(CCc2c(C)[nH]c3ccccc23)Cc2cccs2)c1 | 12.9 µM (active) |  |
| CCN(CC)c1ccc(/C=N/n2c(-c3ccccc3Br)n[nH]c2=S)cc1 | 1.62 µM (active) |  |
| COc1cc(O)c(C(CC(=O)N2CCCC(C)C2)c2ccc(OC)c(OC)c2)c(OC)c1 (stereo not given) | 9.11 µM (active) |  |
| CC1=C(\C=C/C(C)=C/C=C\C(C)=C\C(=O)O)C(C)(C)CCC1 |  | -12.4% [at 20 µM] (inactive) |
| COc1cc(OC)c(C(CC(=O)N2CC(C)CC(C)C2)c2ccc3c(c2)OCO3)c(OCC#N)c1 (stereo not given) | 7.24 µM (active) |  |
| COc1cc(O)c(C(CC(=O)N2CCCC(C)C2)c2ccc(-c3ccccc3)cc2)c(OC)c1 (stereo not given) |  | -26% (inactive) |
| COc1cc(O)c(C(CC(=O)N2CCCC(C(=O)c3ccccc3)C2)c2ccc3c(c2)OCO3)c(OC)c1 (stereo not given) |  | 15% (inactive) |
| Cc1ccc(C(=O)O/N=C/c2ccc(N(C)C)cc2)cc1 | 32.3 µM (active) |  |
| CCC1CCCN(C(=O)CC(c2ccc3c(c2)OCO3)c2c(O)cc(OC)cc2OC)C1 (stereo not given) | 3.23 µM (active) |  |
| COc1cc(O)c(C(CC(=O)N2CCCC(COc3ccc(F)cc3)C2)c2ccc3c(c2)OCO3)c(OC)c1 (stereo not given) |  | -4.08% (inactive) |
| COc1cc(OC)c(C(c2ccccc2)C(C)(C)C(=O)N2CC(C)CC(C)C2)c(OC)c1 (stereo not given) | 5.12 µM (active) |  |
| COc1cc(O)c(C(CC(=O)N2CCCC(CN3CCCCC3)C2)c2ccc3c(c2)OCO3)c(OC)c1 (stereo not given) |  | -10.8% (inactive) |
| Cc1nn(-c2cc(C)c3ccccc3n2)c2c1C1C(C2)C1(C)C (stereo not given) | 3.63 µM (active) |  |
| CCOc1cccc(-c2cc(-c3n[nH]c(=S)n3CC)c3ccccc3n2)c1 | 2.29 µM (active) and 1.82 µM (active) |  |

| SMILES | Potency | activity change, negative = inhibition |
| --- | --- | --- |
| CCOC(=O)c1sc(NC(=O)c2ccc(S(=O)(=O)N(C)C)cc2)nc1C | 0.129 µM (active) |  |
| CC(C)(C)c1ccc(S(=O)(=O)Nc2ccc(C(O)(C(F)(F)F)C(F)(F)F)cc2)cc1 | 20.4 µM (active) |  |
| COc1cc(O)c(C(CC(=O)N2CCC(c3ccccc3)CC2)c2ccc3c(c2)OCO3)c(OC)c1 (stereo not given) | inactive |  |
| COc1cc(O)c(C(CC(=O)N2CCCC(C(=O)N3CCCCC3)C2)c2ccc3c(c2)OCO3)c(OC)c1 (stereo not given) |  | 30% (inactive) |
| COc1cc(O)c(C(CC(=O)N2CCCCC2)c2ccc(OC)c(OC)c2)c(OC)c1 (stereo not given) |  | -14.4% (inactive) |
| CCC(=O)C1CCCN(C(=O)CC(c2ccc3c(c2)OCO3)c2c(O)cc(OC)cc2OC)C1 (stereo not given) |  | 2.25% (inactive) |
| COc1cc(C)nc(-n2nc(C)cc2OC)n1 | 3.23 µM (active) |  |
| COc1cc(O)c(C(CC(=O)NC2CCCc3ccccc32)c2ccc3c(c2)OCO3)c(OC)c1 (stereo not given) |  | 11.2% (inactive) |
| COc1cc(O)c(C(CC(=O)N2CCCC(C)C2)c2ccc(C)cc2)c(OC)c1 (stereo not given) | 10.2 µM (active) |  |
| Cc1ccc(OCCCC(=O)Nc2nc3ccccc3[nH]2)cc1 | 7.24 µM (active) |  |
| COc1cc(O)c(C(CC(=O)N2CC(C)CC(C)C2)c2ccc3c(c2)OCCO3)c(OC)c1 (stereo not given) | 0.645 µM (active) |  |
| COc1cc(O)c(C(CC(=O)N2CCCC(CO)C2)c2ccc3c(c2)OCO3)c(OC)c1 (stereo not given) |  | -2.57% (inactive) |
| O=C(CCCOc1ccccc1)Nc1nc2ccccc2[nH]1 | 7.24 µM (active) |  |
| COc1cc(O)c(C(CC(=O)N2CC(C)CC(C)C2)c2ccc(O)cc2)c(OC)c1 (stereo not given) | 2.04 µM (active) |  |
| CC1CCCN(C(=O)CC(c2ccccc2)c2ccccc2O)C1 (stereo not given) |  | 9.21% (inactive) |
| CCOC(=O)Cn1c(CN2CCc3ccccc3C2)nc2c1c(=O)n(C)c(=O)n2C | 5.75 µM (active) |  |
| COc1ccc(CNC(=O)[C@@H](NC(=O)C2CCN(C(=O)[C@@H]3CCCN3C(=O)OC(C)(C)C)CC2)C(C)C)cc1 |  | -21% (inactive) |
| COc1cc(O)c(C(CC(=O)N2CCCC(C)C2)c2ccccc2OC)c(OC)c1 (stereo not given) |  | 0.544% (inactive) |
| COc1cc(O)c(C(CC(=O)N2CCOCC2)c2ccc(OC)c(OC)c2)c(OC)c1 (stereo not given) |  | -16.7% (inactive) |
| COc1cc(O)c(C(CC(=O)NCc2ccccc2)c2ccc3c(c2)OCO3)c(OC)c1 (stereo not given) |  | 8.94% (inactive) |
